Measured values: PubChem BioAssay AID623911 (Vanderbilt High Throughput Screening Facility, 2012)
About 770 (37%) of roughly 2,100 compounds were called active.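 Rule for the calls: active = by-eye trace score of 1 for enhancers or -1 for inhibitors, so actives lie on both sides (some results past the limit were not filed as active); inactive = score 0, or 3 fluorescent, or 4 baseline rise.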 The list shows a part of the results.

These compounds were tested against G protein-activated inward rectifier potassium channel 2 (Homo sapiens) + G protein-activated inward rectifier potassium channel 1 (Homo sapiens) (UniProt P48051+P48549) (assay: GIRK1/2 thallium flux modulators, retest, confirmation, cell-based, HEK293 rmGlu8/hGIRK1/2, FluoZin-2 (AID 623911)). Conditions: HEK293 rmGlu8/hGIRK1/2, thallium flux FluoZin-2; actives lie on both sides.
G protein-activated inward rectifier potassium channel 2 (Homo sapiens) + G protein-activated inward rectifier potassium channel 1 (Homo sapiens), sequence (P48051 whole entry, looked up): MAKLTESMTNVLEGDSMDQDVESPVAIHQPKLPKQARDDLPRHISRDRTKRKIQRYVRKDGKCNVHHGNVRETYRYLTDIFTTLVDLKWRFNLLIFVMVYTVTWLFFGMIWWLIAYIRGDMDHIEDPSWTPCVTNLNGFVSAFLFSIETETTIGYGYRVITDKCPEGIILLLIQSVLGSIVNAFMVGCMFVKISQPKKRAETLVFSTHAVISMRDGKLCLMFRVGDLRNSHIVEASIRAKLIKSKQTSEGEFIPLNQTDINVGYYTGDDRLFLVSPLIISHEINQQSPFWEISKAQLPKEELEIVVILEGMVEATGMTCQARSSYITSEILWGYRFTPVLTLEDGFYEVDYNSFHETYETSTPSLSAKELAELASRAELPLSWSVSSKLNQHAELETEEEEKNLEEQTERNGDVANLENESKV
G protein-activated inward rectifier potassium channel 2 (Homo sapiens) + G protein-activated inward rectifier potassium channel 1 (Homo sapiens), sequence (P48549 whole entry, looked up): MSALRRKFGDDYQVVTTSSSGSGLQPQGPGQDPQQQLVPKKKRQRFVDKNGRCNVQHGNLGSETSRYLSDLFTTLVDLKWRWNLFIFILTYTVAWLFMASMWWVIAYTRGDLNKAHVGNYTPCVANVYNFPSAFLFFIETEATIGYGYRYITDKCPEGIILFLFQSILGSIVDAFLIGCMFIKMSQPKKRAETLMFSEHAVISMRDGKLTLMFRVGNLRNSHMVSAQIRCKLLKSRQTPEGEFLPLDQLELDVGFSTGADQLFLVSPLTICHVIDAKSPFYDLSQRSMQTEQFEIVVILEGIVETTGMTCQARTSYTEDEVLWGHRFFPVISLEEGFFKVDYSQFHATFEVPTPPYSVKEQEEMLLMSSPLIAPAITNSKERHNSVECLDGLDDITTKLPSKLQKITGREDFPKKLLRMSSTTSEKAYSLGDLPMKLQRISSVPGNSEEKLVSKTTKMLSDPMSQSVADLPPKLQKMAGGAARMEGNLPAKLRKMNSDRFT

| Structure (SMILES) | manual score |
| --- | --- |
| Cc1ccc2nc(N3CCC(C(=O)N4CCC5(CC4)OCCO5)CC3)sc2c1 | 0 (inactive) |
| O=c1cc(C(F)(F)F)c2cc3c4c(c2o1)CCCN4CCC3 | 3 (inactive) |
| CC(C)N1C(=O)/C(=C/C=C/c2ccco2)C(=O)N(Cc2ccco2)C1=O | 0 (inactive) |
| C/C(=N\Nc1ccccc1)c1c(O)n(C)c(=O)n(C)c1=O | 0 (inactive) |
| C=CCOC(=O)COc1cc(C)cc2oc(=O)c3c(c12)CCC3 | 0 (inactive) |
| O=C(c1ccccc1)c1cn(CC(=O)N2CCOCC2)c2ccccc12 | 0 (inactive) |
| c1ccc2c(CNC3CCCCC3)c[nH]c2c1 | -1 (active) |
| COc1ccc(CC2C(=O)NC(=O)NC2=O)c(OC)c1 | 0 (inactive) |
| N=c1sc2c(n1Cc1ccccc1)CCCC2 | -1 (active) |
| CC(=NCC1CCCO1)c1c(O)n(-c2ccc(C)cc2)c(=O)[nH]c1=O (stereo not given) | 0 (inactive) |
| CCOC(=O)C1=C(NC(=S)NC(=O)c2ccccc2)c2ccccc2CC12CCCC2 | 0 (inactive) |
| CNC(=O)OCCc1nccn1C | 0 (inactive) |
| Fc1ccc(NC2=NCCS2)cc1Cl | 0 (inactive) |
| O=C(c1cc2ccccn2n1)N1CCC2(CC1)OCCO2 | 0 (inactive) |
| CC/C(=C\C=C\[C@@H]1C=C[C@@H]2CCC[C@H]2[C@@H]1C(=O)c1ccc[nH]1)[C@@H]1O[C@@H]([C@@H](C)C(=O)O)CC[C@@H]1C | 0 (inactive) |
| O=C(Nc1ccc(Cl)cc1)Nc1nccs1 | 1 (active) |
| Cc1ccccc1C1=NCC(=S)Nc2ccc(Cl)cc21 | 0 (inactive) |
| Cc1nn(C)cc1/C=C1/CC2C3CC=C4CC(O)CCC4(C)C3CCC2(C)C1=O (stereo not given) | -1 (active) |

| Structure (SMILES) | manual score |
| --- | --- |
| O=C(Cc1ccccc1)N1CCN(C/C=C/c2ccccc2)CC1 | 0 (inactive) |
| COc1cc(-n2c(=S)[nH]c3ccccc3c2=O)c(Cl)cc1Cl | 1 (active) |
| S=C1CN=C(c2ccccc2)c2cc(Cl)ccc2N1 | 0 (inactive) |
| CCN(CC)CCNCC(=O)Nc1ccc(Cl)cc1C(=O)c1ccccc1 | -1 (active) |
| CCN(c1ccc(C(O)(C(=O)OC)C(F)(F)F)cc1)S(=O)(=O)c1ccc(C)cc1 (stereo not given) | -1 (active) |
| CC(C)CCn1c(=O)c(C(=O)Nc2ccccc2S(N)(=O)=O)c(O)c2ccccc21 | 0 (inactive) |
| Cc1ccc(-c2nc(N(C)C3CCN(C)CC3)c3ccccc3n2)cc1 | 0 (inactive) |
| CCOC(=O)C(O)(c1ccc(N(CC)S(=O)(=O)c2ccc(C)cc2)cc1)C(F)(F)F (stereo not given) | -1 (active) |
| Nc1c(C(=O)OC2CCCCC2)c2nc3ccccc3nc2n1CC1CCCO1 (stereo not given) | 0 (inactive) |
| Cc1ccc(OCC(=O)NCCN2CCN(C(=O)COc3ccc(C)cc3)CC2)cc1 | 0 (inactive) |
| CCCCn1c(C)c(C(=O)OCC)c2c(CN3CCOCC3)c(O)ccc21 | -1 (active) |
| Cn1cccc1CNCCc1ccccc1 | 0 (inactive) |
| CC(C)Oc1cc(-n2c(=S)[nH]c3ccccc3c2=O)c(Cl)cc1Cl | 1 (active) |
| CN1/C(=C\C=C\C2=[N+](C)c3ccc4ccccc4c3C2(C)C)C(C)(C)c2ccccc21 | 3 (inactive) |
| O=c1[nH]c(=S)n(CCC2=CCCCC2)c(O)c1C=NCCCn1ccnc1 | 3 (inactive) |
| S=C1CN=C(c2ccccc2Cl)c2cc(Cl)ccc2N1 | 1 (active) |
| CCN1/C(=C\C=C\C2=[N+](CC)c3ccccc3C2(C)C)C(C)(C)c2ccccc21 | 3 (inactive) |
